In PubChem BioAssay one finds composite z-score, composite Z-score and z-score data, which are given here for six compounds.

Active and inactive are the calls of the source.

One test concerns the target Albumin (Bos taurus) (UniProt P02769). The test can be described thus: compounds binding labelled BSA control protein – biochemical, small-molecule microarray, Alexa647 label, 635/667 nm fluorescence, artefact control for SMM control protein annotation, profiling panel (AID 1118).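 Note: score merges 667 nm emission intensity and signal-to-noise per printed compound spot.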 The note with it: BSA-A647 binding, fluorescence 635 nm, higher = more signal.
A short description of test [1]: probe aXIP binding to arrayed compounds – biochemical, NeuroSMM set, 635/667 nm fluorescence, primary screen (AID 1119).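 Note: probe is the protein aXip251-270 applied at 1 µg/mL to compound-printed slides; binding of probe to printed compounds measured as 667 nm fluorescence plus signal to noise.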 Particulars: small-molecule microarray, higher = more signal, called active from +8 up or from −8 down.
A short description of test [2]: probe aNOTCH3 binding on compound microarray – biochemical, small-molecule microarray, 635/667 nm fluorescence, primary screen (AID 1120).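 Note: probe is a biotin-tagged antibody raised against NOTCH3 rather than NOTCH3 protein; score merges spot fluorescence near 667 nm with spot signal to noise.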 The note with it: higher = more signal.
Test [3] in a line: probe aNOTCH2 binding on compound microarray – biochemical, small-molecule microarray, 635/667 nm fluorescence, primary screen (AID 1121).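 Note: score merges feature fluorescence read at 667 nm with its signal to noise.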 Particulars: higher = more signal.
The target in test [4] is Carbonic anhydrase 2 (Homo sapiens) (UniProt P00918). The test can be described thus: compounds binding carbonic anhydrase 2 – biochemical, small-molecule microarray, Alexa647-labelled CAII, profiling panel (AID 1122). The note with it: CAII-A647 binding fluorescence, higher = more signal.
The nature of test [5]: COS7 lysate on small-molecule microarray, probe aHis, 635 nm (AID 1123).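 Note: z-score combines 667nm fluorescence intensity with signal-to-noise per printed compound spot.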 The note with it: COS7 cell lysate, fluorescence, higher = more signal.
The nature of test [6]: probe aLAP1 signal on lysate-treated microarray – cell lysate, small-molecule microarray, COS7 lysate, primary screen (AID 1124).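 Note: lysate comes from COS7 cells expressing LAP1 and is applied at 0.3 µg/mL; score merges spot fluorescence near 667 nm with signal-to-noise over triplicate slides.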 Particulars: probe aLAP1, fluorescence, higher = more signal.
The next test relates to Sam68 (KHDRBS1). The test can be described thus: compounds binding KHDRBS1 protein – biochemical, small-molecule microarray, 635 nm fluorescence, primary screen (AID 1125).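 Note: score merges 667 nm channel intensity with signal to noise over triplicate slides.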 Particulars: higher = more signal.
For test [7], the system named is Chordin-like protein 2 (CHRDL2). The test can be described thus: compounds binding chordin-like 2 – biochemical, small-molecule microarray, 635 nm fluorescence, primary screen (AID 1126).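 Note: printed compound slides probed with Chrdl2 protein at 4 µg/mL for 1 h at 4 C; score merges 667 nm emission intensity with signal to noise over three replicate slides.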 Particulars: fluorescence 635 nm, higher = more signal.
In test [8] the target is Concanavalin-A (Canavalia ensiformis) (UniProt P02866). The test can be described thus: compounds binding concanavalin A lectin – biochemical, small-molecule microarray, Alexa647 label, 635 nm, artefact control for SMM control protein annotation, primary screen (AID 1127).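 Note: z combines 667 nm emission intensity with signal-to-noise across three replicate slides.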 The note with it: ConA-A647 binding fluorescence, higher = more signal.
Test [9] in a line: compounds binding Alexa647 anti-His antibody – biochemical, small-molecule microarray, 635 nm fluorescence, artefact control for SMM control protein annotation, primary screen (AID 1128).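 Note: score merges feature fluorescence with signal-to-noise for each printed compound spot.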 The note with it: higher = more signal.
For test [10], the system named is Human papillomavirus type 1a E7 protein (residues 1-88). The test can be described thus: HPV1a E7 small-molecule binders, primary screen, biochemical, small-molecule microarray, residues 1-88, 635 nm (AID 1129). Particulars: small-molecule microarray binding, fluorescence 635 nm; higher = more signal.
For test [11], the target named is Focal adhesion kinase 1 (Homo sapiens) (UniProt Q05397). Put plainly: PTK2 protein binding on printed compound slides – biochemical, small-molecule microarray, 635/667 nm fluorescence, BSA, DTT, primary screen (AID 1130).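 Note: composite of spot emission at 667 nm and signal to noise over triplicate slides.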 Particulars: 635 nm fluorescence, higher = more signal.
Test [12] concerns Fibrinogen (Alexa647-labelled). Put plainly: Alexa647-fibrinogen binding to printed small molecules – biochemical, small-molecule microarray, 635/667 nm fluorescence, artefact control for SMM control-protein annotation, profiling panel (AID 1131).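 Note: z-score merges 667 nm fluorescence with per-spot signal-to-noise over triplicate slides.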 Particulars: fibrinogen-A647 binding fluorescence, higher = more signal.
The target in test [13] is Follistatin (Homo sapiens) (UniProt P19883). Put plainly: FST protein binding to printed compounds – biochemical, small-molecule microarray, 635/667 nm fluorescence, primary screen (AID 1132). Particulars: 635 nm fluorescence, higher = more signal.
In test [14] the target is Fibroblast growth factor 2 (Homo sapiens) (UniProt P09038). The test can be described thus: basic fibroblast growth factor binding to printed compounds – biochemical, small-molecule microarray, 635/667 nm fluorescence, primary screen (AID 1133). Particulars: FGF2, fluorescence 635/667, higher = more signal.
Test [15] in a line: JC-1 mitochondrial potential readout, lung cancer cells – cell-based, A549, JC-1 fluorescence, basal, 24 h, 100 nL, profiling panel (AID 1138).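 Note: A549 lung adenocarcinoma cells under basal conditions with no added stimulus; test concentration not given here.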 The note with it: higher = more signal.
In the next test the test system is Lefty1. Put plainly: Lefty1 protein binding to printed compounds – biochemical, small-molecule microarray, 635/667 nm fluorescence, primary screen (AID 1139). The note with it: fluorescence 635/667, higher = more signal.
The subject of test [16] is wheat germ agglutinin (Triticum aestivum), Alexa647-labelled. The test can be described thus: Alexa647-WGA lectin binding to printed small molecules – biochemical, small-molecule microarray, 635/667 nm fluorescence, artefact control for SMM control-protein annotation, profiling panel (AID 1140).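 Note: score merges 667 nm feature emission with signal to noise over triplicate slides.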 The note with it: WGA-A647 binding, 635 nm fluorescence, higher = more signal.

Test [17] deals with Luciferin 4-monooxygenase (Photinus pyralis) (UniProt P08659). Put plainly: inhibition of purified Photinus pyralis luciferase – biochemical, luminescence, purified enzyme, 2006 set, primary screen (AID 1141).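 Note: cell-free assay with purified firefly luciferase at 100 ng per well in PBS; test concentration not given here.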 The note with it: purified firefly luciferase, SteadyGlo luminescence, 30 min; higher = more signal, called active from +8 up or from −8 down.
Sequence of Luciferin 4-monooxygenase (Photinus pyralis) (P08659 whole entry, looked up): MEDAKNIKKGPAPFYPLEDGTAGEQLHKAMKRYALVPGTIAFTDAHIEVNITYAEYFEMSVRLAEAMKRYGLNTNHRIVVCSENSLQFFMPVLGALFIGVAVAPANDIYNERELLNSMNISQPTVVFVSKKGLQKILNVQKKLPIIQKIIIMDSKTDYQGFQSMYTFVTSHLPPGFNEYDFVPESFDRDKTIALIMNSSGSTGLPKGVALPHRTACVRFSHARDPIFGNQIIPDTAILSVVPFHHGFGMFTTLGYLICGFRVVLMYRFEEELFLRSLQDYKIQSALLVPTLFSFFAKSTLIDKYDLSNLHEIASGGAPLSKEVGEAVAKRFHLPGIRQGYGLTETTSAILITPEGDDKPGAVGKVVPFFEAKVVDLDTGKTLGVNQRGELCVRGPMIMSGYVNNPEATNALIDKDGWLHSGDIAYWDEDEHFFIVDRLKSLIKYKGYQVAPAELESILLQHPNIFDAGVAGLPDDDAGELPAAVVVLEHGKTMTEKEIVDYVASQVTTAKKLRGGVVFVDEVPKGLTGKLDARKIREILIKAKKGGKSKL

Sequence of Follistatin (Homo sapiens) (P19883 whole entry, looked up): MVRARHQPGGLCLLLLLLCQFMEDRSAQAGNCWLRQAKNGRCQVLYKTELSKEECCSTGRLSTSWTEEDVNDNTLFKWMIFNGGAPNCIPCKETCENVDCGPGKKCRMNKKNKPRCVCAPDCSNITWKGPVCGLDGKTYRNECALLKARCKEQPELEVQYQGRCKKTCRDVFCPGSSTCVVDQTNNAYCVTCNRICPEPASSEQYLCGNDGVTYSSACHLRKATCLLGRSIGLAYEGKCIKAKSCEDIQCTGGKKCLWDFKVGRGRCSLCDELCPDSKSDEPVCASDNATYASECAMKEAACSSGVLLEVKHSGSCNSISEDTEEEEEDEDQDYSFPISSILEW
Sequence of Fibroblast growth factor 2 (Homo sapiens) (P09038 whole entry, looked up): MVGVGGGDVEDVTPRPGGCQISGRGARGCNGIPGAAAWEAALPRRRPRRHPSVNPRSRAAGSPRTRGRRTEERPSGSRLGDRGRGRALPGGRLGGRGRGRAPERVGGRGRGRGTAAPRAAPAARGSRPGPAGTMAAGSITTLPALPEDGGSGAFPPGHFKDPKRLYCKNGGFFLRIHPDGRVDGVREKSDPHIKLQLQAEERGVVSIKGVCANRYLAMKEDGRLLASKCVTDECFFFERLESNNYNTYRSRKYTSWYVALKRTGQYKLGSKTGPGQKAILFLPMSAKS
Sequence of Focal adhesion kinase 1 (Homo sapiens) (Q05397 whole entry, looked up): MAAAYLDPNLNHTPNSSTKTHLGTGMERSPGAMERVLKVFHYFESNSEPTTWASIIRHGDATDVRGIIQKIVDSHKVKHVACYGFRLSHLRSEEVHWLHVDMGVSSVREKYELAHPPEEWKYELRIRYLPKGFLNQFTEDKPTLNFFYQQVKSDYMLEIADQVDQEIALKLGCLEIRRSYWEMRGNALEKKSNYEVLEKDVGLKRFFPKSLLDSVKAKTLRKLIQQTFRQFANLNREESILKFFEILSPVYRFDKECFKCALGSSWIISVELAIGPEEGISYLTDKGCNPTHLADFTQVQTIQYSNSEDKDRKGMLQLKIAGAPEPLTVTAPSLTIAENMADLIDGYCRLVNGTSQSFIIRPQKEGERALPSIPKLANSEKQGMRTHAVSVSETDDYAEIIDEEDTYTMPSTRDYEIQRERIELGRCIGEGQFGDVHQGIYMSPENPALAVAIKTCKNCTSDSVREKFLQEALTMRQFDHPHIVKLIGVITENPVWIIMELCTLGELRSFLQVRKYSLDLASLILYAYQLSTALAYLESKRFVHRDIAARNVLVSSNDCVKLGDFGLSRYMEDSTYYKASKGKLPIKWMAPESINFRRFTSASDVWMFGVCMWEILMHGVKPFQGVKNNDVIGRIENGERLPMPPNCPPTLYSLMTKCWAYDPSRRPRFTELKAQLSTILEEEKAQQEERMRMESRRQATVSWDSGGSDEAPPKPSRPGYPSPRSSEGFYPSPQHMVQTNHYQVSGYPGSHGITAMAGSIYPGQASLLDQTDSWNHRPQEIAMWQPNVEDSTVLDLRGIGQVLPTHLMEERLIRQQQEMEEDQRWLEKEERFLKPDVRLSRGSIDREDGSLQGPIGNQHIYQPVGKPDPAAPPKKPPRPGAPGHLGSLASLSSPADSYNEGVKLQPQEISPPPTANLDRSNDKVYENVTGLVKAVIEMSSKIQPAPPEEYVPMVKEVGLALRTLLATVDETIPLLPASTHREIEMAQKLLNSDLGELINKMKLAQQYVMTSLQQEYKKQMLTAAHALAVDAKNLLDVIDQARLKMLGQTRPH
Sequence of Concanavalin-A (Canavalia ensiformis) (P02866 whole entry, looked up): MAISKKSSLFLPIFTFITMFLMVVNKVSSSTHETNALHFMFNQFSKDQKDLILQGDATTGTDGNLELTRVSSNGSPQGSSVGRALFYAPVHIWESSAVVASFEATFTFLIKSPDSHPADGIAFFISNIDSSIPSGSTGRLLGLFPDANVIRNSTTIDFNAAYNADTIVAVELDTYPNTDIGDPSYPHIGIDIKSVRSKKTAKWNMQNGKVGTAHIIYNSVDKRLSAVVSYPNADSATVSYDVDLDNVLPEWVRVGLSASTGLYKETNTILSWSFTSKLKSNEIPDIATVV
Sequence of Albumin (Bos taurus) (P02769 whole entry, looked up): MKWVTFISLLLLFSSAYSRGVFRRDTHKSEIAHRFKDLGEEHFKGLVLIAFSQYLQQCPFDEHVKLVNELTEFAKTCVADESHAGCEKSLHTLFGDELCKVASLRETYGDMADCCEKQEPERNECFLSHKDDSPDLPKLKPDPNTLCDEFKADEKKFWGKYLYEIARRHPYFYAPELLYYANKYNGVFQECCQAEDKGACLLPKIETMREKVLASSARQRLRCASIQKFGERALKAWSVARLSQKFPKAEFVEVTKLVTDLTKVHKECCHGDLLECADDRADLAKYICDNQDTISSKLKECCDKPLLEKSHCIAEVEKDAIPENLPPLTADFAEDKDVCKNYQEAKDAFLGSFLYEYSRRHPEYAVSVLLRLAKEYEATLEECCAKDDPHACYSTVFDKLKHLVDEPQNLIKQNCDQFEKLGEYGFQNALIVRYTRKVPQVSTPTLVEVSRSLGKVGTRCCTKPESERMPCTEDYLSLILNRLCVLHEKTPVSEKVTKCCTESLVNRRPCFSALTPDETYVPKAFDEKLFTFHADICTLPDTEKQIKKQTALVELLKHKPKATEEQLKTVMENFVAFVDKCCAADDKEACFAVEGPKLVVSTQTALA

Turning to `COc1ccc(C(O)C2C=CC3C(=O)N(C)C(=O)C3N2Nc2ccccc2)cc1` (stereo not given), the composite z-score came to 0.986 with Albumin (Bos taurus); 0.344 in test [2]; 0.0753 in test [3]; 0.376 in [4]; 2.87 in test [5]; 0.388 in [6]. For the same compound, the composite z-score with Sam68 (KHDRBS1) was 1.28; in [7] it was -0.224; in test [8], 1.17; in test [9], 0.908; in [10], 1.24; in test [11] it was 0.368. In addition, the composite z-score is 0.925 in test [12]; 0.578 in test [13]; 0.0159 in test [14]; -0.341 with Lefty1; 1.08 in test [16]. Moreover, the composite Z-score in test [1] was 0.195 (inactive). Further, the z-score in test [15] is 0.436; in test [17] it was -1.17 (inactive).

With `O=C(N1CCOCC1)[C@]1(CCS(=O)(=O)c2ccccc2)N=C(c2ccc(OCCCO)cc2)O[C@@H]1c1ccccc1`, the composite z-score with Albumin (Bos taurus) is 1.03; in test [2], 0.149; in test [3], -0.0256; in test [4], 0.441; in test [5] it was 2.86; in test [6], 0.473. In addition, the composite z-score in the test on Sam68 (KHDRBS1) is 1.31; in [7], -0.62; in [8], 1.21; in test [9], 2.94; in [10], 1.23; in [11], 0.99. In addition, the composite z-score is 0.996 in test [12]; 1.25 in [13]; 0.23 in test [14]; -0.588 with Lefty1; 1.29 in [16]. The composite Z-score in [1] was 1.35 (inactive). The z-score in [15] is 1.1; in test [17], -1.55 (inactive).

As to `O=C1N(Cc2ccccc2)c2ccccc2C[C@@]12N=C(c1ccc(OCCCO)cc1)O[C@H]2c1ccccc1`, the composite z-score is 0.542 in the test with Albumin (Bos taurus); -0.0328 in [2]; -0.0664 in [3]; 0.183 in test [4]; 2.47 in [5]; -0.0401 in [6]. Also, the composite z-score with Sam68 (KHDRBS1) turned out to be 1.29; in [7], 0.0949; in test [8] it was 1.06; in test [9] it was 1.81; in test [10] it was 1.13; in test [11] it was 0.791. For the same compound, the composite z-score was 0.209 in [12]; 1.33 in test [13]; 1.39 in test [14]; 0.309 in the test with Lefty1; 0.294 in test [16]. Also, the composite Z-score in test [1] was -0.329 (inactive). Moreover, the z-score in test [15] is -0.518; in test [17], -2 (inactive).

As for `CCCCCN1CC=CC23O[C@@H]4/C=C\CCCOC(=O)C4[C@H]2C(=O)N(CCCCCO)[C@@H]3C1=O` (stereo not given in full), the composite z-score with Albumin (Bos taurus) is -0.191; in test [2], -0.233; in [3], -0.182; in test [4], 0.777; in [5] it was -1.89; in test [6], -0.682. For the same compound, the composite z-score with Sam68 (KHDRBS1) was -0.178; in test [7], -0.801; in test [8] it was -0.691; in test [9], 0.163; in test [10] it was -0.766; in test [11], -0.565. Besides, the composite z-score in test [12] is -0.832; in test [13], -0.38; in test [14], -1.11; with Lefty1, -0.0788; in [16] it was -0.662. In addition, the composite Z-score in test [1] was -0.594 (inactive). In addition, the z-score in [15] was 0.27; in [17], -3.1 (inactive).

With `COc1ccc(-c2cc3c(c(CCc4ccccc4)n2)[Si](C(C)C)(C(C)C)O[C@H]3c2ccccc2)cn1`, the composite z-score was -0.425 with Albumin (Bos taurus); -0.0221 in test [2]; -0.162 in test [3]; -0.299 in test [4]; -0.405 in [5]; 0.0028 in [6]. Also, the composite z-score with Sam68 (KHDRBS1) was -0.605; in test [7] it was -0.315; in [8] it was 0.571; in test [9] it was -0.0334; in [10], -0.547; in [11], 0.16. Also, the composite z-score amounted to 0.285 in test [12]; 0.432 in [13]; 0.0958 in [14]; 0.169 in the test on Lefty1; 0.0926 in [16]. The composite Z-score in test [1] is -0.161 (inactive). In addition, the z-score in test [15] was 0.412; in test [17], -0.315 (inactive).

Take `C=CC[C@]1(C(=O)NCCN2CCOCC2)N=C(c2ccc(OCCCO)cc2)O[C@H]1c1ccccc1`: the composite z-score in the test with Albumin (Bos taurus) was -0.051; in test [2], 0.0813; in test [3] it was 0.0564; in test [4], 0.703; in test [5] it was 1.51; in test [6], 0.601. Besides, the composite z-score in the test on Sam68 (KHDRBS1) stood at 1.18; in [7], 0.708; in test [8], 0.469; in [9], 0.566; in test [10], 0.845; in test [11] it was 0.0827. Further, the composite z-score in [12] is -0.212; in [13], 1.44; in test [14] it was 1.8; in the test on Lefty1, 0.918; in test [16], 0.496. The composite Z-score in [1] was 0.0999 (inactive). The z-score is 0.654 in [15] and 0.601 (inactive) in test [17].
